Assay results as given in PubChem BioAssay AID1159580 (chemical genetic matrix, 2015).
“And” between values parts separate entries of the source, which are not always exact repeats. Identical values can stand only once. In all, about 5,500 compounds went through this assay and about 2,000 (36%) were called active. Not shown: some 18% with an inconclusive outcome. Rule as the data show it: active = normalized growth mostly below about 0.91 (no sharp cut-off); inconclusive = no clear call, values can overlap the other calls; inactive = mostly above about 0.92. The list shows a part of the results.

Assay: chemical genetic growth profiling, strain panel (AID 1159580);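 also: tested at 20 µM; growth read once vehicle control cultures reached saturation at 30 °C; 1 = growth at the plate median or of vehicle wells; lower values mean less growth of the strain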
Conditions: S. cerevisiae deletion strains, growth OD
[1] = locus YHR030C, strain SLT2, stronger effect = lower value
[2] = locus YHR079C, strain IRE1, stronger effect = lower value
[3] = locus YJL095W, strain BCK1, stronger effect = lower value
[4] = locus YJR066W, strain TOR1, stronger effect = lower value
[5] = locus YLR113W, strain HOG1, stronger effect = lower value
[6] = locus YNL183C, strain NPR1, stronger effect = lower value
[7] = locus YOR231W, strain MKK1, stronger effect = lower value
[8] = locus YPL256C, strain CLN2, stronger effect = lower value

Measured: normalized growth

C#CCN(C)C(C)Cc1ccccc1 (centres undefined)
inactive: [1] 1.01 | [2] 1.03 | [3] 1.02 | [4] 0.95 | [5] 0.994 | [6] 0.959 | [7] 1.02 | [8] 0.989

O=C(O)P(=O)(O)O
active: locus YKR001C, strain vps1, stronger effect = lower value 0.894 | locus YMR307W, strain GAS1, stronger effect = lower value 0.443
inactive: locus YAL013W, strain DEP1, stronger effect = lower value 0.961 | locus YAL021C, strain ccr4, stronger effect = lower value 1.01 | locus YAL026C, strain drs2, stronger effect = lower value 0.979 | locus YAL030W, strain snc1, stronger effect = lower value 0.985 | locus YBL061C, strain skt5, stronger effect = lower value 0.984 | locus YBR009C, strain hhf1, stronger effect = lower value 1.01 | locus YBR021W, strain FUR4, stronger effect = lower value 0.994 | locus YBR023C, strain chs3, stronger effect = lower value 0.969 | locus YBR171W, strain sec66, stronger effect = lower value 0.994 | locus YBR229C, strain ROT2, stronger effect = lower value 0.996 | locus YBR231C, strain swc5, stronger effect = lower value 0.958 | locus YBR279W, strain paf1, stronger effect = lower value 0.981 | locus YCL011C, strain gbp2, stronger effect = lower value 0.982 | locus YCL016C, strain dcc1, stronger effect = lower value 0.998 | locus YCL029C, strain bik1, stronger effect = lower value 0.969 | locus YCL069W, strain vba3, stronger effect = lower value 1 | locus YCR088W, strain abp1, stronger effect = lower value 0.984 | locus YDL005C, strain med2, stronger effect = lower value 0.968 | locus YDL035C, strain GPR1, stronger effect = lower value 1 | locus YDL040C, strain nat1, stronger effect = lower value 0.984 | locus YDL074C, strain BRE1, stronger effect = lower value 0.892 | locus YDL101C, strain DUN1, stronger effect = lower value 0.964 | locus YDL134C, strain PPH21, stronger effect = lower value 1.01 | locus YDL185W, strain tfp1, stronger effect = lower value 0.932 | locus YDL192W, strain arf1, stronger effect = lower value 0.961 | locus YDR001C, strain nth1, stronger effect = lower value 0.976 | locus YDR069C, strain doa4, stronger effect = lower value 0.983 | locus YDR101C, strain arx1, stronger effect = lower value 0.983 | locus YDR137W, strain rgp1, stronger effect = lower value 0.984 | locus YDR150W, strain NUM1, stronger effect = lower value 0.986 | locus YDR159W, strain sac3, stronger effect = lower value 0.963 | locus YDR162C, strain NBP2, stronger effect = lower value 0.902 | locus YDR195W, strain ref2 0.955 | locus YDR297W, strain sur2, stronger effect = lower value 0.992 | locus YDR318W, strain mcm21, stronger effect = lower value 0.976 | locus YDR334W, strain swr1, stronger effect = lower value 0.988 | locus YDR335W, strain msn5, stronger effect = lower value 0.991 | locus YDR388W, stronger effect = lower value 0.967 | locus YDR392W, strain spt3, stronger effect = lower value 0.977 | locus YDR502C, strain sam2, stronger effect = lower value 0.957 | locus YEL003W, strain gim4, stronger effect = lower value 0.984 | locus YEL037C, strain rad23, stronger effect = lower value 0.99 | locus YEL061C, strain CIN8 (second series), stronger effect = lower value 0.975 | locus YEL061C, strain CIN8, stronger effect = lower value 0.984 | locus YER015W, strain faa2, stronger effect = lower value 0.984 | locus YER016W, strain bim1, stronger effect = lower value 0.983 | locus YER110C, stronger effect = lower value 0.936 | locus YER111C, strain swi4, stronger effect = lower value 0.98 | locus YER155C, strain BEM2 (second series), stronger effect = lower value 0.935 | locus YER155C, strain BEM2, stronger effect = lower value 0.983 | locus YER167W, strain BCK2, stronger effect = lower value 0.98 | locus YFR010W, strain ubp6, stronger effect = lower value 0.965 | locus YGL078C, strain dbp3, stronger effect = lower value 0.986 | locus YGL086W, strain mad1, stronger effect = lower value 0.965 | locus YGL167C, strain pmr1, stronger effect = lower value 0.984 | locus YGL173C, strain kem1, stronger effect = lower value 0.992 | locus YGL227W, strain vid30, stronger effect = lower value 0.982 | locus YGL240W, strain doc1, stronger effect = lower value 0.964 | locus YGL248W, strain PDE1, stronger effect = lower value 0.94 | locus YGL253W, strain hxk2, stronger effect = lower value 0.985 | locus YGR078C, strain PAC10, stronger effect = lower value 0.93 | locus YGR135W, strain pre9, stronger effect = lower value 0.945 | locus YGR229C, strain SMI1, stronger effect = lower value 0.886 | locus YGR252W, strain gcn5, stronger effect = lower value 0.911 | locus YHR013C, strain ard1, stronger effect = lower value 0.985 | locus YHR027C, strain rpn1, stronger effect = lower value 0.999 | locus YHR079C, strain IRE1 (second series), stronger effect = lower value 0.963 | [2] 1.05 | locus YHR094C, strain hxt1, stronger effect = lower value 0.982 | locus YHR129C, strain ARP1, stronger effect = lower value 0.973 | locus YHR142W, strain chs7, stronger effect = lower value 0.978 | locus YHR200W, strain rpn10, stronger effect = lower value 0.96 | locus YIL066C, strain RNR3, stronger effect = lower value 0.999 | locus YIL073C, strain SPO22, stronger effect = lower value 0.868 | locus YIL125W, strain kgd1, stronger effect = lower value 0.979 | locus YIR030C, strain dcg1, stronger effect = lower value 0.959 | locus YJL092W, strain hpr5, stronger effect = lower value 0.982 | locus YJL095W, strain BCK1 (second series), stronger effect = lower value 0.993 | locus YJL115W, strain asf1, stronger effect = lower value 0.986 | locus YJL129C, strain trk1, stronger effect = lower value 0.984 | locus YJL134W, strain LCB3, stronger effect = lower value 0.985 | locus YJL154C, strain vps35, stronger effect = lower value 0.977 | locus YJL164C, strain tpk1, stronger effect = lower value 1 | locus YJL166W, strain qcr8, stronger effect = lower value 0.978 | locus YJL168C, strain set2, stronger effect = lower value 0.97 | locus YJL187C, strain SWE1 (second series), stronger effect = lower value 0.942 | locus YJL187C, strain SWE1, stronger effect = lower value 0.965 | locus YJR043C, strain POL32, stronger effect = lower value 0.972 | [4] 0.982 | locus YJR075W, strain HOC1, stronger effect = lower value 0.926 | locus YKL009W, strain mrt4, stronger effect = lower value 0.931 | locus YKL068W, stronger effect = lower value 0.969 | locus YKL085W, strain MDH1 (second series), stronger effect = lower value 0.96 | locus YKL085W, strain MDH1, stronger effect = lower value 0.96 | locus YKL160W, strain elf1, stronger effect = lower value 0.995 | locus YKL190W, strain CNB1, stronger effect = lower value 0.981 | locus YKR026C, strain gcn3, stronger effect = lower value 0.977 | locus YKR091W, strain srl3, stronger effect = lower value 0.986 | locus YLL001W, strain dnm1, stronger effect = lower value 0.991 | locus YLL026W, stronger effect = lower value 1 | locus YLL041C, strain sdh2, stronger effect = lower value 0.989 | locus YLR027C, strain aat2, stronger effect = lower value 0.974 | locus YLR039C, strain RIC1, stronger effect = lower value 0.855 | locus YLR058C, strain SHM2, stronger effect = lower value 0.97 | locus YLR102C, strain apc9, stronger effect = lower value 0.977 | [5] 1.07 | locus YLR221C, strain rsa3, stronger effect = lower value 0.975 | locus YLR258W, strain gsy2, stronger effect = lower value 1 | locus YLR262C, strain YPT6 (second series), stronger effect = lower value 0.967 | locus YLR262C, strain YPT6, stronger effect = lower value 0.842 | locus YLR268W, strain sec22, stronger effect = lower value 0.949 | locus YLR320W, strain mms22, stronger effect = lower value 0.967 | locus YLR330W, strain CHS5, stronger effect = lower value 0.957 | locus YLR342W, strain FKS1 (second series), stronger effect = lower value 0.897 | locus YLR342W, strain FKS1, stronger effect = lower value 0.981 | locus YLR357W, strain rsc2, stronger effect = lower value 0.972 | locus YLR370C, strain arc18, stronger effect = lower value 0.995 | locus YLR371W, strain rom2, stronger effect = lower value 0.982 | locus YLR384C, strain iki3, stronger effect = lower value 1 | locus YLR418C, strain cdc73, stronger effect = lower value 0.91 | locus YML016C, strain PPZ1, stronger effect = lower value 0.984 | locus YML032C, strain rad52, stronger effect = lower value 0.977 | locus YML120C, strain ndi1, stronger effect = lower value 0.98 | locus YML124C, strain tub3, stronger effect = lower value 0.981 | locus YMR058W, strain fet3, stronger effect = lower value 0.983 | locus YMR078C, strain ctf18, stronger effect = lower value 0.956 | locus YMR125W, strain sto1, stronger effect = lower value 0.986 | locus YMR129W, stronger effect = lower value 0.984 | locus YMR205C, strain PFK2, stronger effect = lower value 0.975 | locus YMR223W, strain ubp8, stronger effect = lower value 0.95 | locus YMR231W, strain pep5, stronger effect = lower value 0.993 | locus YMR263W, strain SAP30, stronger effect = lower value 0.938 | locus YNL067W, strain RPL9B, stronger effect = lower value 0.923 | locus YNL071W, strain lat1, stronger effect = lower value 0.99 | locus YNL128W, strain TEP1, stronger effect = lower value 0.925 | locus YNL153C, strain GIM3, stronger effect = lower value 0.968 | [6] 0.975 | locus YNL209W, strain ssb2, stronger effect = lower value 0.983 | locus YNL233W, strain BNI4, stronger effect = lower value 0.923 | locus YNL248C, strain rpa49, stronger effect = lower value 0.981 | locus YNL250W, strain rad50, stronger effect = lower value 0.956 | locus YNL271C, strain bni1, stronger effect = lower value 0.966 | locus YNL298W, strain CLA4, stronger effect = lower value 0.976 | locus YNL307C, strain MCK1, stronger effect = lower value 0.962 | locus YNL322C, strain KRE1 (second series), stronger effect = lower value 0.981 | locus YNL322C, strain KRE1, stronger effect = lower value 0.974 | locus YNR049C, strain mso1, stronger effect = lower value 0.987 | locus YNR052C, strain pop2, stronger effect = lower value 0.971 | locus YOL012C, strain htz1 0.927 | locus YOL147C, strain pex11, stronger effect = lower value 0.976 | locus YOR001W, strain rrp6, stronger effect = lower value 0.981 | locus YOR061W, strain CKA2, stronger effect = lower value 0.98 | locus YOR069W, strain VPS5, stronger effect = lower value 0.986 | locus YOR070C, strain gyp1, stronger effect = lower value 0.988 | locus YOR080W, strain dia2, stronger effect = lower value 0.987 | locus YOR083W, strain WHI5, stronger effect = lower value 0.995 | locus YOR106W, strain vam3, stronger effect = lower value 0.983 | locus YOR136W, strain idh2, stronger effect = lower value 0.968 | locus YOR144C, strain elg1, stronger effect = lower value 0.977 | locus YOR184W, strain ser1, stronger effect = lower value 0.941 | [7] 1.04 | locus YOR265W, strain rbl2, stronger effect = lower value 0.996 | locus YOR270C, strain vph1, stronger effect = lower value 0.961 | locus YOR290C, strain snf2, stronger effect = lower value 0.997 | locus YOR316C, strain cot1, stronger effect = lower value 0.974 | locus YPL051W, strain arl3, stronger effect = lower value 1.01 | locus YPL055C, strain LGE1, stronger effect = lower value 0.948 | locus YPL078C, strain atp4, stronger effect = lower value 1 | locus YPL106C, strain sse1, stronger effect = lower value 0.978 | locus YPL240C, strain hsp82, stronger effect = lower value 0.985 | locus YPL241C, strain CIN2, stronger effect = lower value 0.986 | [8] 1.07 | locus YPR119W, strain clb2, stronger effect = lower value 0.963 | locus YPR141C, strain kar3, stronger effect = lower value 0.958 | locus YPR163C, strain tif3, stronger effect = lower value 0.989 | locus YPR167C, strain met16, stronger effect = lower value 0.963 | strain wtn01, stronger effect = lower value 0.964
0.898 (active) and 1.05 (inactive): [1]
0.738 (active) and 1.03 (inactive): [3]
